The values below come from PubChem BioAssay (NCI).

About 83,000 compounds went through this panel and 20% of them were active in at least one assay; those are over-represented in the sample as a whole.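 Single-dose data. Exposure time 48 hours. Values below 10 considered active.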 A number with no mark means an inactive call. Calls of active or inactive are those of the source.

Among the test systems are NCI-H23 lung; NCI-H226 lung; NCI-H322M lung; HOP-62 NSCLC; NCI-H460 lung; HOP-92 NSCLC; NCI-H522 lung; A549/ATCC NSCLC; 786-0 renal; COLO 205 colon; DU-145 prostate; K-562 leukemia; MALME-3M melanoma; MDA-MB-231 breast; RXF 393 renal; SF-295 CNS; SF-539 CNS; UACC-257 melanoma; M14 melanoma; SF-268 CNS.
Common to all, as to assay: NCI-60 one-dose screen, 48 h (100 = growth as untreated, 0 = no growth, -100 = all killed)
Details in all cases: 10 µM unless noted

With `Cc1ccnc(Nc2nc3ccccc3[nH]2)n1`, the growth in the assay with NCI-H23 lung is 104%; in the assay with NCI-H226 lung, 108%; in the assay with NCI-H322M lung, 103%; in the assay with HOP-62 NSCLC it was 97.4%; in the assay with NCI-H460 lung it was 100%; in the assay on HOP-92 NSCLC, 99.5%. For the same compound, the growth was 103% in the assay with NCI-H522 lung; 108% with A549/ATCC NSCLC; 94% in the assay on 786-0 renal; 113% with COLO 205 colon; 123% with DU-145 prostate; 97.8% in the assay on K-562 leukemia. Further, the growth was 104% with MALME-3M melanoma; 109% in the assay on MDA-MB-231 breast; 116% in the assay on RXF 393 renal; 102% in the assay on SF-295 CNS; 98% with SF-539 CNS; 105% in the assay with UACC-257 melanoma. In addition, the growth in the assay with M14 melanoma was 97%.
Consider `NNc1ncnc2nc[nH]c12`, for which the growth was 85.2% with NCI-H23 lung; 47.9% in the assay with NCI-H226 lung; 50.5% in the assay on NCI-H322M lung; 40.7% in the assay with HOP-62 NSCLC; 50.4% in the assay with NCI-H460 lung; 86.9% with HOP-92 NSCLC. The growth with NCI-H522 lung was -15.7% (active); in the assay on A549/ATCC NSCLC, 31.5%; in the assay with 786-0 renal it was 43.2%; in the assay on COLO 205 colon it was 52.5%; in the assay with DU-145 prostate it was 36.6%; with K-562 leukemia, 48.4%. Moreover, the growth is 120% in the assay on MALME-3M melanoma; 14.9% in the assay on MDA-MB-231 breast; 83.7% in the assay with SF-268 CNS; 45.9% in the assay with SF-295 CNS; 101% with SF-539 CNS; 45.1% in the assay on UACC-257 melanoma. Moreover, the growth with M14 melanoma is 48%.
On to `Clc1cccc(Cl)c1C1CSc2ccccc2N=C1c1ccccc1` (centres undefined), for which the growth was 75.6% in the assay on NCI-H23 lung; 82.7% with NCI-H226 lung; 86.3% with NCI-H322M lung; 84.6% in the assay with HOP-62 NSCLC; 83.1% in the assay on NCI-H460 lung; 75.4% in the assay on HOP-92 NSCLC. Moreover, the growth is 63.6% with NCI-H522 lung; 73.8% in the assay on A549/ATCC NSCLC; 90.6% in the assay with 786-0 renal; 102% with COLO 205 colon; 59.6% with DU-145 prostate; 4.38% (active) with K-562 leukemia. Further, the growth was 110% with MALME-3M melanoma; 70.5% with MDA-MB-231 breast; 73.4% with SF-268 CNS; 101% in the assay with SF-539 CNS; 51.4% in the assay on UACC-257 melanoma; 86.6% in the assay with M14 melanoma.
With `CN1CCCN(C(c2ccccc2)c2ccc(Br)cc2)CC1` (centres undefined), the growth in the assay with NCI-H23 lung is 87.1%; in the assay on NCI-H226 lung, 78.2%; in the assay on NCI-H322M lung it was 39.7%; with HOP-62 NSCLC, 76.8%; in the assay on NCI-H460 lung, 82.5%; in the assay on HOP-92 NSCLC, 25.8%. Also, the growth with NCI-H522 lung is 90.8%; in the assay with A549/ATCC NSCLC, 87.7%; in the assay on 786-0 renal, 79.1%; with COLO 205 colon, 81.5%; with DU-145 prostate, 94.8%; in the assay with K-562 leukemia, 20.3%. Moreover, the growth in the assay with MALME-3M melanoma was 63.1%; with MDA-MB-231 breast it was 49%; with SF-268 CNS it was 61.6%; with SF-295 CNS, 57.8%; in the assay with SF-539 CNS, 75.2%; with UACC-257 melanoma, 91%.
